Experimental data reported in PubChem BioAssay AID1159580 (chemical genetic matrix, 2015).
Hit rate of the full screen: of about 5,500 compounds, about 2,000 (36%) were called active. About 18% were inconclusive and are not listed. No stated cut-off is given here; in the data, active means normalized growth mostly below about 0.91 (no sharp cut-off); inconclusive means no clear call, values can overlap the other calls; inactive means mostly above about 0.92. Some of the results follow.

Test: chemical genetic growth profiling, strain panel (AID 1159580);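 further: tested at 20 µM; growth read once vehicle control cultures reached saturation at 30 °C; 1 = growth at the plate median or of vehicle wells; lower values mean less growth of the strain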
Conditions: growth OD

Measured: normalized growth

Cc1ccc(COc2ccc(C)nc2[N+](=O)[O-])cc1
inactive: S. cerevisiae deletion strains, locus YAL013W, strain DEP1, hits give low values 0.977 | S. cerevisiae deletion strains, locus YBR229C, strain ROT2, hits give low values 0.932 | S. cerevisiae deletion strains, locus YCL061C, strain MRC1, hits give low values 0.946 | S. cerevisiae deletion strains, locus YDL101C, strain DUN1, hits give low values 0.905 | S. cerevisiae deletion strains, locus YDR150W, strain NUM1, hits give low values 0.854 | S. cerevisiae deletion strains, locus YEL061C, strain CIN8, hits give low values 0.922 | S. cerevisiae deletion strains, locus YGR229C, strain SMI1, hits give low values 0.958 | S. cerevisiae deletion strains, locus YHR087W, strain rtc3, hits give low values 0.959 | S. cerevisiae deletion strains, locus YLR058C, strain SHM2 (second series), hits give low values 0.954 | S. cerevisiae deletion strains, locus YNL153C, strain GIM3, hits give low values 0.951 | S. cerevisiae deletion strains, locus YNL322C, strain KRE1, hits give low values 0.972 | S. cerevisiae deletion strains, locus YPL055C, strain LGE1, hits give low values 0.809
active: S. cerevisiae deletion strains, locus YDL134C, strain PPH21, hits give low values 0.902 | S. cerevisiae deletion strains, locus YGR078C, strain PAC10, hits give low values 0.918 | S. cerevisiae deletion strains, locus YHR030C, strain SLT2, hits give low values 0.252 | S. cerevisiae deletion strains, locus YJL187C, strain SWE1, hits give low values 0.932 | S. cerevisiae deletion strains, locus YJR043C, strain POL32, hits give low values 0.872 | S. cerevisiae deletion strains, locus YJR075W, strain HOC1, hits give low values 0.857 | S. cerevisiae deletion strains, locus YLR039C, strain RIC1, hits give low values 0.57 | S. cerevisiae deletion strains, locus YLR085C, strain ARP6, hits give low values 0.295 | S. cerevisiae deletion strains, locus YLR262C, strain YPT6, hits give low values 0.593 | S. cerevisiae deletion strains, locus YML094W, strain GIM5, hits give low values 0.855 | S. cerevisiae deletion strains, locus YMR219W, strain ESC1, hits give low values 0.939 | S. cerevisiae deletion strains, locus YNL298W, strain CLA4 (second series), hits give low values 0.75 | S. cerevisiae deletion strains, locus YNR030W, strain Alg12, hits give low values 0.758 | S. cerevisiae deletion strains, locus YOL006C, strain TOP1, hits give low values 0.593 | S. cerevisiae deletion strains, locus YPL241C, strain CIN2, hits give low values 0.71 | S. cerevisiae deletion strains, locus YPR135W, strain CTF4, hits give low values 0.382 | S. cerevisiae strains, strain wild type, hits give low values 0.859
